# Reference: PMC4336329 (PLoS ONE, 2015)
# About 14,000 (4.5%) of roughly 310,000 compounds showed an effect of 50% or more. The effect is printed as a negative number. For the sample, strong results were picked, then their nearest neighbours and some compounds at random.
# Molecular target: human ether-à-go-go-related gene (hERG) potassium channel (human, UniProt Q12809)
# Test: primary screen, population patch clamp on CHO cells stably expressing hERG; higher = less effect of the substance
# 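Note: peak tail current of the secondary pulse compared with the same well before compound.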
# Sequence of human ether-à-go-go-related gene (hERG) potassium channel (Q12809 whole entry, looked up): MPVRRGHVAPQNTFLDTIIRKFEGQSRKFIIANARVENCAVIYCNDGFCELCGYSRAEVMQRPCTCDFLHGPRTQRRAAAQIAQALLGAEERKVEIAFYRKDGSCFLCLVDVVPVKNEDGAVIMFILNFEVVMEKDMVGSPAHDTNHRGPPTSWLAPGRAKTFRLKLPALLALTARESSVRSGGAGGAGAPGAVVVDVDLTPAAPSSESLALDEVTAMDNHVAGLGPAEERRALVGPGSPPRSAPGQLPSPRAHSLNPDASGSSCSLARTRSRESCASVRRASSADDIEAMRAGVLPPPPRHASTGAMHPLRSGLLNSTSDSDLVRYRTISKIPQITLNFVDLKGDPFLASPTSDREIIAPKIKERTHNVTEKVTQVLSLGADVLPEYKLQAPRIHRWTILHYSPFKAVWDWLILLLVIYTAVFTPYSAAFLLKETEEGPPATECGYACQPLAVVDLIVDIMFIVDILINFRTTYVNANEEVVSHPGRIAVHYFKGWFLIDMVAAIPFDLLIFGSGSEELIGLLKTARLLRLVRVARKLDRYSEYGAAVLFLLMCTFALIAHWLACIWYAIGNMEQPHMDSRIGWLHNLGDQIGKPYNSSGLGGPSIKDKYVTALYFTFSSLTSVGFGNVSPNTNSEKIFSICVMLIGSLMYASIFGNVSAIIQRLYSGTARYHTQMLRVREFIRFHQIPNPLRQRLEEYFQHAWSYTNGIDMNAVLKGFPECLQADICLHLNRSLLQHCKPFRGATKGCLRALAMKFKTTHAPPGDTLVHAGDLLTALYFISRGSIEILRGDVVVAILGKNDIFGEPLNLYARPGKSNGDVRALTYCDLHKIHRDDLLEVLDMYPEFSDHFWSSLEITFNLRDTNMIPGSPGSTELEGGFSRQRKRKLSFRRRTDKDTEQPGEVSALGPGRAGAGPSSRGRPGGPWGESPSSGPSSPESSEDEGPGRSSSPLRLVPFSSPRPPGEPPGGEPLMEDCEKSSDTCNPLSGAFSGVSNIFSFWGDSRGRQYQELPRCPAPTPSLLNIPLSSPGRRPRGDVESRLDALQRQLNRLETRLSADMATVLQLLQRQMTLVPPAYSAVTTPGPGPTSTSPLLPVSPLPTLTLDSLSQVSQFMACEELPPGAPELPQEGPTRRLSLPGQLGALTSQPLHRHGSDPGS
row,SMILES,"hERG current change (%, negative = inhibition) at 10uM [%]"
1,O=C1CCc2cc(S(=O)(=O)N3CCC(C(=O)NCc4ccccn4)CC3)ccc2N1,16.9
2,Cc1cc(C(=O)CSc2nnc(-c3ccc(F)cc3)o2)c(C)n1CC1CCCO1 (stereo not shown),-7.13
3,Cc1[nH]c2ccccc2c1/C=N/NC(=O)CNC(=O)c1ccccc1,-9.38
4,CCCNC(=O)c1cn(CC)c2cc(N3CCN(C(=O)c4ccco4)CC3)c(F)cc2c1=O,-67
5,CCN(Cc1ccncc1)Cc1ccc(OC)c(OC)c1.O=C(O)C(=O)O,-6.49
6,CCN1CCN(C(CNS(=O)(=O)c2ccc(Cl)cc2)c2ccccc2)CC1 (stereo not shown),-69.5
7,Cn1cnnc1SCc1ccc(C(=O)N/N=C/c2cccs2)cc1,4.87
8,CCC(C)n1c(=S)[nH]c2ccccc2c1=O (stereo not shown),-0.621
9,O=C(N/N=C/c1ccoc1)c1cccc([N+](=O)[O-])c1,9.75
10,CCCN(CCC)CCNC(=O)C1CCN(Cc2nc(-c3ccc(Cl)cc3)oc2C)CC1,-60.6
11,COc1cc2c(=O)n(CC3CCCO3)c(=O)n(CC(=O)Nc3ccccc3)c2cc1OC (stereo not shown),-2.85
12,COc1ccc(-n2cc(CNCc3cnc4ccccn34)c(-c3cccc(F)c3)n2)cc1,-30.2
13,CCN(CC)c1ccc(CN2CCC(C(=O)NCc3ccc(C)cc3)CC2)cc1.O=C(O)C(=O)O,-65.3
14,Cc1ccc(OCc2nc(-c3ccccn3)no2)c(Br)c1,-22.5
15,Cc1ccccc1NC(=O)CSc1nnc2ccc(-c3ccncc3)nn12,-69.5
16,CC(C)OC(=O)c1ccc(NC(=O)Cn2c(-c3nonc3N)nc3ccccc32)cc1,18.4
17,COc1ccccc1N1CCN(C(=O)c2cc(C(=O)N3CCN(c4ccccc4OC)CC3)cc([N+](=O)[O-])c2)CC1,-0.436
18,Cc1ccc2c(C)nc(Nc3ncc4c(n3)CCCC4=O)nc2c1,-12.4
19,CCC(C)[C@H](NC(=O)C1CCN(C(=O)[C@H](Cc2ccccc2)NC(=O)OC(C)(C)C)CC1)C(=O)O (stereo partly shown),-1.42
20,Cc1[nH]n(-c2ccccc2)c(=O)c1C=NCCc1ccccc1,-12.7
21,O=C(O)CCC(=O)NNc1nc(-c2ccccc2)c2cc(Cl)ccc2n1,14.4
22,CCOC(=O)c1cccc(C(=O)Oc2ccccc2)n1,14.6
23,CN(CC(=O)Nc1ccccn1)S(=O)(=O)c1ccc(Cl)cc1,-9.34
24,CCCn1nnc(NC(=O)c2cccc(OCC(C)C)c2)n1,-3.93

row,SMILES,"hERG current change (%, negative = inhibition) at 10uM [%]"
1,CCC1CSC(Nc2ccc(C(=O)/C=C/c3ccc(OC)c(OC)c3)cc2)=N1 (stereo not shown),-52.4
2,CCOc1cc(CNCCc2cccc(F)c2)ccc1OC.O=C(O)C(=O)O,-43.8
3,O=C(CSc1nnc(CNC(=O)c2ccccc2F)o1)NCc1ccccc1,-7.93
4,CCOC(=O)c1ccc(NC2c3ccccc3C(=O)N2c2cccnc2)cc1 (stereo not shown),-57
5,O=C(CSCc1ccccc1)N=Nc1c(O)[nH]c2ccccc12,-19.1
6,CC(C)N(C(=O)c1ccc2nc(-c3ccccc3)c(-c3ccccc3)nc2c1)C(C)C,-4.73
7,O=C1NC(=O)N(c2ccccc2)C(=O)/C1=C/c1coc2ccc(O)cc2c1=O,-6.18
8,CN(CCc1ccccc1)C1CCCN(S(=O)(=O)N(C)C)C1 (stereo not shown),-15.7
9,CN1CCN(Cc2nc3ccccc3c(=O)n2Cc2nc(-c3ccc([N+](=O)[O-])cc3)cs2)CC1,-73.8
10,CN(C)CCCN1C(=O)c2cccc3c(Br)ccc(c23)C1=O,-66.4
11,CSc1cccc(NC(=O)C2CCCN(c3ncnc4c3nc3n4CCCCC3)C2)c1 (stereo not shown),-47.9
12,Cc1ccc(OCC(=O)N2CCN(C3=NS(=O)(=O)c4ccccc43)CC2)cc1,-60.8
13,Cc1c(O)ccc2c(CN3CCN(Cc4ccccc4)CC3)cc(=O)oc12,-61.9
14,CCN(CC)S(=O)(=O)c1ccc2[nH]c(=O)cc(C(=O)Nc3ccccc3N3CCOCC3)c2c1,-18.9
15,COc1cc(N2C(=O)CC(=O)NC2=O)cc(OC)c1OC,17.1
16,COc1cccc(OC)c1OCCOc1ccc(C(=O)c2ccccc2)cc1,-4.82
17,COc1ccc(OC)c(NC(=O)C(C)Oc2ccc(Br)cc2)c1 (stereo not shown),5.96
18,O=C(CN(Cc1ccco1)C(=O)CNS(=O)(=O)c1ccc(Cl)cc1)NCc1ccco1,-55.4
19,Cc1ccc(OCC(O)Cn2c(N3CCCCC3)nc3c2c(=O)[nH]c(=O)n3C)cc1 (stereo not shown),9.46
20,CC1CCCCN1S(=O)(=O)c1ccc(C(=O)N2CCOCC2)cc1 (stereo not shown),16.8
21,CCN(CC)S(=O)(=O)c1cc(C(=O)Nc2ccncc2)ccc1Cl,-66.3
22,CCN(CCCNC(=O)C1CCN(S(=O)(=O)CC)CC1)c1ccccc1,-21.7
23,Cn1nc(C(=O)Nc2cccc(S(=O)(=O)N3CCCC3)c2)c2ccccc2c1=O,-4.87
24,CC(C)[C@@H](C(=O)NC1CCCC1)N1C(=O)N2CCc3c([nH]c4ccccc34)[C@@]2(C)C1=O,-12.4

row,SMILES,"hERG current change (%, negative = inhibition) at 10uM [%]"
1,COC(=O)Nc1ccc(S(=O)(=O)N2CCC(C(=O)N(C)C3CCCCC3)CC2)cc1,9.22
2,Oc1cccc(C2c3[nH]c4ccccc4c3CCN2Cc2cnn(-c3ccccc3)c2)c1 (stereo not shown),-35.3
3,CCN1CCN(c2nc3ccccc3nc2NS(=O)(=O)c2ccc(NC(C)=O)cc2)CC1,5.21
4,CC1CCCCC1NC(=O)CCS(=O)(=O)c1cc2c(cc1Cl)NC(=O)CO2 (stereo not shown),-30.5
5,O=C(NN=C1CCN(Cc2ccccc2)CC1)c1ccccc1,7.78
6,CCN(CC)CCN1C(=O)C2C3c4ccccc4C(c4ccccc43)C2C1=O (stereo not shown),-2.51
7,N#C/C(=C\c1ccc(-c2ccc(C(=O)O)cc2)o1)C(=O)Nc1ccc(F)cc1,25.6
8,COc1cc2cc(C(=O)NCCc3ccccc3)[nH]c2cc1OC,19.2
9,CCCn1c(CCC(=O)O)nc2cc(S(=O)(=O)N3CCCC3)ccc21,12.1
10,Cc1ccc(C)c(Cn2nnc3c(=O)[nH]c(C4CCCN(C(=O)c5cccs5)C4)nc32)c1 (stereo not shown),0.859
11,CC(C)C12CN3CCN(CC(C3)/C1=N\NC(=O)Nc1ccccc1)C2,-16.1
12,CCc1ccc(NC(=O)CC2C(=O)NCCN2C(=O)c2ccc(F)cc2)cc1 (stereo not shown),-55.4
13,O=C(CN1CCCCC1)NNc1nc(-c2ccccc2)c2cc(Br)ccc2n1,-55.4
14,Cl.OC(COc1ccc(Cl)cc1)CN1CCC(Cc2ccccc2)CC1 (stereo not shown),-81.4
15,Cl.O=C(COc1ccccc1Cc1ccccc1)NCCCN1CCOCC1,-32.1
16,COc1ccc(CNCCc2c[nH]c3ccccc23)c(OC)c1C.O=C(O)C(=O)O,-60.3
17,Cc1cc(C)cc(N2CC(C)Cn3c2nc2c3c(=O)[nH]c(=O)n2C)c1 (stereo not shown),-2.03
18,COc1cccc(C(c2nnnn2Cc2ccccc2)N2CCN(C(=O)c3ccco3)CC2)c1OC (stereo not shown),-30.2
19,Brc1ccc(CN2CCN(c3ccccc3)CC2)o1,13.8
20,COc1cc(CN2CC3CC(C2)c2cccc(=O)n2C3)cc(OC)c1OC (stereo not shown),-6.41
21,O=C(NCCCn1ccnc1)c1ccc(N2CCCCC2)c([N+](=O)[O-])c1,-71.7
22,CC(OC(=O)C1CCN(S(=O)(=O)c2ccccc2)CC1)C(=O)Nc1ncc(Cl)cc1Cl (stereo not shown),-64
23,COc1cc(OC)c2ccc(=O)oc2c1C(CCN1CCCC(C)C1)c1ccc(N(C)C)cc1 (stereo not shown),-10.6
24,Cc1cccc(C)c1OCCNC(=O)OCc1ccccc1,-6.74

row,SMILES,"hERG current change (%, negative = inhibition) at 10uM [%]"
1,CN(CCc1nc2ccc(Cl)cc2[nH]1)Cc1nc(CC2CC2)no1,-50.8
2,CCCCCC(=O)Nc1cccc2ccccc12,-2.38
3,COc1ccccc1CNC(=O)C1(NC(=O)Nc2ccc(C)cc2)CCCCC1,30.7
4,O=C(c1ccc2ncsc2c1)N1CCCCC1,17.9
5,CCN(CC)c1ccc(CNc2ccc(Br)cn2)cc1,13.1
6,Cc1c(Br)cc(C(=O)N2CCCC2)c(C)c1C,0.525
7,O=C(CCc1ccccc1)N1CCCC1,8.96
8,CC(C)[C@H](NC(=O)c1ccco1)C(=O)OCC(=O)N1CC(=O)Nc2ccccc21,13.3
9,COc1ccc(-c2nc(CN3CCN(Cc4ccccc4)CC3)c(C)o2)cc1,-42.2
10,Cc1nnc(SCC(=O)NCc2ccccc2)[nH]c1=O,-7.09
11,Nc1cc(-c2ccccc2)ccc1O,22.5
12,O=C(Oc1cccc(-c2cnc3ccccc3n2)c1)c1ccco1,-5.02
13,CCn1c(=O)c(C(=O)CN2CC(C)OC(C)C2)c(N)n(Cc2ccccc2)c1=O (stereo not shown),-32.6
14,CCOC(=O)c1c(CNc2ccncc2)n(C)c2cc(Br)c(O)cc12.Cl,18.8
15,Cc1ccccc1C(=O)Oc1ccc2ccc(O)cc2c1,14.5
16,CN(C(=O)CSc1nc(-c2ccccc2)cs1)C1CCS(=O)(=O)C1 (stereo not shown),-19.6
17,COc1ccc(NC(=O)CCCNS(=O)(=O)c2cccs2)cc1,2.91
18,Cc1ccc(CCNC(=O)CN2C(=O)COc3ccc(S(=O)(=O)N4CCC(C)CC4)cc32)cc1,8.66
19,O=[N+]([O-])c1cc(CS(=O)(=O)Oc2ccc(Cl)cc2)c(O)c([N+](=O)[O-])c1,15.1
20,Cc1ccc(C(=O)Oc2coc(CSc3nnc(NC(=O)C4CC4)s3)cc2=O)cc1,16.6
21,COCCNC(=S)Nc1ccc2nc(N3CCN(C)CC3)cc(C)c2c1,8.03
22,O=C(NN=C1C2CC3CC(C2)CC1C3)c1cccc(S(=O)(=O)N2CCOCC2)c1,0.586
